Results reported in PubChem BioAssay (NCI).
This is part of a sample that, as a whole, favours compounds with a hit. Of some 79,000 tested, about 15% had one in any assay. A number with no mark means an inactive call. The source made the active and inactive calls. Cut-off read from the data, not from the text of the source: active = growth inhibition above about 70%; inactive = the rest.

Experiments:
[1] = NCI Yeast Anticancer Drug Screen. Data for the wt1 strain (AID 149);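 note: 0% = growth of vehicle-treated wt1 cultures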; details: S. cerevisiae wt1 strain (SPY 50644) growth inhibition, hits give high values
How it was run: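 Growth inhibition read against vehicle controls after compound exposure of the wt1 yeast strain.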

[2] = NCI Yeast Anticancer Drug Screen. Data for the rad50EPP+ strain (AID 151);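 note: 0% = growth of vehicle-treated control cultures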; details: S. cerevisiae rad50 mutant strain, hits give high values
How it was run: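 Measured: growth inhibition of rad50EPP+ yeast. Reference: vehicle-treated controls. Screen uses strains with defined genetic alterations in DNA damage repair or cell cycle control.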

[3] = NCI Yeast Anticancer Drug Screen. Data for the mgt1 strain (AID 153); details: S. cerevisiae mgt1 mutant growth inhibition, hits give high values
How it was run: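 Compounds were applied to mgt1 mutant yeast, and growth was then compared against vehicle-treated control cultures to give percent inhibition.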

[4] = NCI Yeast Anticancer Drug Screen. Data for the rad50 strain (AID 155);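 note: 0% = growth of vehicle-only cultures of the same strain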; details: S. cerevisiae rad50 strain growth inhibition, hits give high values
How it was run: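 Readout: growth inhibition relative to vehicle-treated cultures. Compound exposure was carried out in a genetically defined yeast strain deficient in DNA damage repair.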

[5] = NCI Yeast Anticancer Drug Screen. Data for the mec2-1 strain (AID 157); details: S. cerevisiae mec2-1 strain, hits give high values
How it was run: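 Compounds were applied to mec2-1 yeast cells. Their growth was then compared with that of vehicle-treated cultures to give growth inhibition.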

[6] = NCI Yeast Anticancer Drug Screen. Data for the rad14 strain (AID 159);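 note: 0% = growth of vehicle-treated control cultures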; details: S. cerevisiae rad14 strain growth inhibition, hits give high values
How it was run: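 Growth inhibition vs vehicle controls; genetically altered yeast strain (DNA damage repair defect) treated with test compounds.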

[7] = NCI Yeast Anticancer Drug Screen. Data for the sgs1 mgt1 strain (AID 161);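 note: 0% = growth of cultures given vehicle only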; details: S. cerevisiae sgs1 mgt1 strain, hits give high values
How it was run: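 This yeast growth screen uses a strain with defined DNA-repair lesions; compound-treated growth is compared with vehicle-treated growth.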

[8] = NCI Yeast Anticancer Drug Screen. Data for the CLN2oe strain (AID 163);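 note: 0% = growth of vehicle-only control cultures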; details: S. cerevisiae CLN2oe strain, hits give high values
How it was run: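 Cells of an engineered yeast line with disturbed cell-cycle regulation are treated with compound. Inhibition of growth is then calculated relative to the vehicle-treated reference.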

[9] = NCI Yeast Anticancer Drug Screen. Data for the cln2 rad14 strain (AID 165);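 note: 0% = growth equal to vehicle treated cultures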; details: S. cerevisiae cln2 rad14 strain, hits give high values
How it was run: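 Strain: cln2 rad14 yeast, altered in cell cycle control and DNA damage repair. Read-out: growth inhibition vs vehicle.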

[10] = NCI Yeast Anticancer Drug Screen. Data for the bub3 strain (AID 167); details: S. cerevisiae bub3 mutant strain, hits give high values
How it was run: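 Readout: yeast growth inhibition, expressed relative to vehicle-only wells. The test organism is a mutant strain from a panel with lesions in DNA repair or checkpoint genes.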

[11] = NCI Yeast Anticancer Drug Screen. Data for the wt2 strain (AID 169);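 note: 0% = growth of vehicle-treated yeast cultures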; details: S. cerevisiae wt2 strain growth inhibition, hits give high values
How it was run: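 Growth of compound-treated yeast is measured and expressed as inhibition relative to vehicle-only controls.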

[12] = NCI Yeast Anticancer Drug Screen. Data for the mlh1 strain (AID 171);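 note: 0% = growth of vehicle-treated control cultures of the same strain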; details: S. cerevisiae mlh1 strain growth inhibition, hits give high values
How it was run: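 Test agents were incubated with yeast bearing a defined DNA damage repair or cell cycle control alteration; values are growth inhibition normalised to vehicle-treated cultures.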

[13] = NCI Yeast Anticancer Drug Screen. Data for the sgs1 strain (AID 173);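 note: 0% = growth of vehicle-only control cultures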; details: S. cerevisiae sgs1 mutant, hits give high values
How it was run: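 Strain with an altered DNA repair or cell cycle pathway exposed to compound. Growth then measured. Value = inhibition versus vehicle control.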

[14] = NCI Yeast Anticancer Drug Screen. Data for the mlh1 rad18 strain (AID 175); details: S. cerevisiae mlh1 rad18 strain growth inhibition, hits give high values
How it was run: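 A repair-deficient yeast strain is exposed to test compound, and growth is scored relative to vehicle-treated controls.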

[15] = NCI Yeast Anticancer Drug Screen. Data for the rad18 strain (AID 177); details: S. cerevisiae rad18 mutant growth inhibition, hits give high values
How it was run: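 DNA-repair-defective yeast; compound treatment; growth inhibition scored against vehicle.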

[16] = at 5.0 µM (retest, dose inferred, filed as 0.5)
[17] = at 50.0 µM (retest, dose inferred, filed as 5.0)

With `Cc1c(N)nc([C@H](CC(N)=O)NC[C@H](N)C(N)=O)nc1C(=O)N[C@H](C(=O)N[C@H](C)[C@@H](O)[C@H](C)C(=O)N[C@H](C(=O)NCCc1nc(-c2nc(C(=O)NCCC[S+](C)C)cs2)cs1)[C@@H](C)O)C(OC1OC(CO)C(O)C(O)C1OC1OC(CO)C(O)C(OC(N)=O)C1O)c1cnc[nH]1` (stereo partly specified) the growth inhibition ([1]; at 1.2 µM) was 0%, the growth inhibition ([1]; at 3.7 µM) was 1% and the growth inhibition ([1]; at 11.0 µM) was 11%. The growth inhibition ([1]; at 33.0 µM) was 27%, the growth inhibition ([1]; at 100.0 µM) was 74% (active) and the growth inhibition ([2]; at 1.2 µM) was 0%. The growth inhibition ([2]; at 3.7 µM) was 7%, the growth inhibition ([2]; at 11.0 µM) was 31% and the growth inhibition ([2]; at 33.0 µM) was 68%. For the same compound, the growth inhibition ([2]; at 100.0 µM) was 94% (active), the growth inhibition ([3]; at 1.2 µM) was -3% and the growth inhibition ([3]; at 3.7 µM) was 2%. For the same compound, the growth inhibition ([3]; at 11.0 µM) was 11%, the growth inhibition ([3]; at 33.0 µM) was 35% and the growth inhibition ([3]; at 100.0 µM) was 91% (active). For the same compound, the growth inhibition ([4]; at 1.2 µM) was 8%, the growth inhibition ([4]; at 3.7 µM) was 27% and the growth inhibition [4, 16] was 98% (active). The growth inhibition ([4]; at 11.0 µM) was 63%, the growth inhibition ([4]; at 33.0 µM) was 94% (active) and the growth inhibition [4, 17] was 99% (active). For the same compound, the growth inhibition ([4]; at 50.0 µM) was 93.2% (active), the growth inhibition ([4]; at 100.0 µM) was 95% (active) and the growth inhibition ([5]; at 1.2 µM) was 1%. The growth inhibition ([5]; at 3.7 µM) was 12%, the growth inhibition [5, 16] was 99% (active) and the growth inhibition ([5]; at 11.0 µM) was 29%. The growth inhibition ([5]; at 33.0 µM) was 52%, the growth inhibition [5, 17] was 99% (active) and the growth inhibition ([5]; at 50.0 µM) was 93.5% (active). The growth inhibition ([5]; at 100.0 µM) was 94% (active), the growth inhibition ([6]; at 1.2 µM) was 4% and the growth inhibition ([6]; at 3.7 µM) was 11%. The growth inhibition ([6]; at 11.0 µM) was 29%, the growth inhibition ([6]; at 33.0 µM) was 78% (active) and the growth inhibition ([6]; at 100.0 µM) was 95% (active). For the same compound, the growth inhibition [7, 16] was 98% (active), the growth inhibition [7, 17] was 99% (active) and the growth inhibition ([7]; at 50.0 µM) was 93.3% (active). The growth inhibition ([8]; at 1.2 µM) was 2%, the growth inhibition ([8]; at 3.7 µM) was -7% and the growth inhibition ([8]; at 11.0 µM) was 14%. The growth inhibition ([8]; at 33.0 µM) was 43%, the growth inhibition ([8]; at 100.0 µM) was 94% (active) and the growth inhibition [9, 16] was 96% (active). For the same compound, the growth inhibition [9, 17] was 98% (active), the growth inhibition ([9]; at 50.0 µM) was 89.8% (active) and the growth inhibition ([10]; at 1.2 µM) was -2%. For the same compound, the growth inhibition ([10]; at 3.7 µM) was 2%, the growth inhibition [10, 16] was 98% (active) and the growth inhibition ([10]; at 11.0 µM) was 14%. The growth inhibition ([10]; at 33.0 µM) was 53%, the growth inhibition [10, 17] was 99% (active) and the growth inhibition ([10]; at 50.0 µM) was 93.7% (active). The growth inhibition ([10]; at 100.0 µM) was 91% (active), the growth inhibition ([11]; at 1.2 µM) was 0% and the growth inhibition ([11]; at 3.7 µM) was 2%. For the same compound, the growth inhibition ([11]; at 11.0 µM) was 21%, the growth inhibition ([11]; at 33.0 µM) was 54% and the growth inhibition ([11]; at 100.0 µM) was 93% (active). It also gave a growth inhibition ([12]; at 1.2 µM) of 0%, a growth inhibition ([12]; at 3.7 µM) of 4% and a growth inhibition ([12]; at 11.0 µM) of 18%. For the same compound, the growth inhibition ([12]; at 33.0 µM) was 61%, the growth inhibition ([12]; at 100.0 µM) was 95% (active) and the growth inhibition ([13]; at 1.2 µM) was 2%. For the same compound, the growth inhibition ([13]; at 3.7 µM) was 8%, the growth inhibition ([13]; at 11.0 µM) was 31% and the growth inhibition ([13]; at 33.0 µM) was 77% (active). For the same compound, the growth inhibition ([13]; at 100.0 µM) was 96% (active), the growth inhibition [14, 16] was 99% (active) and the growth inhibition [14, 17] was 99% (active). For the same compound, the growth inhibition ([14]; at 50.0 µM) was 92.8% (active), the growth inhibition ([15]; at 1.2 µM) was 6% and the growth inhibition ([15]; at 3.7 µM) was 27%. For the same compound, the growth inhibition ([15]; at 11.0 µM) was 67%, the growth inhibition ([15]; at 33.0 µM) was 94% (active) and the growth inhibition ([15]; at 100.0 µM) was 97% (active).

With `C[C@]12CCc3nonc3C1CC[C@@H]1C2CC[C@]2(C)C(=O)CCC12` (stereo partly specified) the growth inhibition ([1]; at 1.2 µM) was 0%, the growth inhibition ([1]; at 3.7 µM) was -2% and the growth inhibition ([1]; at 11.0 µM) was -4%. It also gave a growth inhibition ([1]; at 33.0 µM) of 6%, a growth inhibition ([1]; at 100.0 µM) of 21% and a growth inhibition ([2]; at 1.2 µM) of 0%. The growth inhibition ([2]; at 3.7 µM) was 1%, the growth inhibition ([2]; at 11.0 µM) was 5% and the growth inhibition ([2]; at 33.0 µM) was 12%. It also gave a growth inhibition ([2]; at 100.0 µM) of 13%, a growth inhibition ([3]; at 1.2 µM) of 8% and a growth inhibition ([3]; at 3.7 µM) of 6%. For the same compound, the growth inhibition ([3]; at 11.0 µM) was 19%, the growth inhibition ([3]; at 33.0 µM) was 42% and the growth inhibition ([3]; at 100.0 µM) was 59%. The growth inhibition ([4]; at 1.2 µM) was 11%, the growth inhibition ([4]; at 3.7 µM) was 7% and the growth inhibition [4, 16] was 51%. It also gave a growth inhibition ([4]; at 11.0 µM) of 28%, a growth inhibition ([4]; at 33.0 µM) of 62% and a growth inhibition [4, 17] of 68%. The growth inhibition ([4]; at 50.0 µM) was 68%, the growth inhibition ([4]; at 100.0 µM) was 76% (active) and the growth inhibition ([5]; at 1.2 µM) was -1%. It also gave a growth inhibition ([5]; at 3.7 µM) of -3%, a growth inhibition [5, 16] of 26% and a growth inhibition ([5]; at 11.0 µM) of 10%. For the same compound, the growth inhibition ([5]; at 33.0 µM) was 15%, the growth inhibition [5, 17] was 40% and the growth inhibition ([5]; at 50.0 µM) was 33.2%. The growth inhibition ([5]; at 100.0 µM) was 36%, the growth inhibition ([6]; at 1.2 µM) was 27% and the growth inhibition ([6]; at 3.7 µM) was 38%. The growth inhibition ([6]; at 11.0 µM) was 38%, the growth inhibition ([6]; at 33.0 µM) was 46% and the growth inhibition ([6]; at 100.0 µM) was 60%. For the same compound, the growth inhibition [7, 16] was 46%, the growth inhibition [7, 17] was 73% (active) and the growth inhibition ([7]; at 50.0 µM) was 81.5% (active). It also gave a growth inhibition ([8]; at 1.2 µM) of 17%, a growth inhibition ([8]; at 3.7 µM) of 25% and a growth inhibition ([8]; at 11.0 µM) of 28%. It also gave a growth inhibition ([8]; at 33.0 µM) of 41%, a growth inhibition ([8]; at 100.0 µM) of 51% and a growth inhibition [9, 16] of 54%. For the same compound, the growth inhibition [9, 17] was 57%, the growth inhibition ([9]; at 50.0 µM) was 44.1% and the growth inhibition ([10]; at 1.2 µM) was 1%. It also gave a growth inhibition ([10]; at 3.7 µM) of 6%, a growth inhibition [10, 16] of 14% and a growth inhibition ([10]; at 11.0 µM) of 19%. The growth inhibition ([10]; at 33.0 µM) was 24%, the growth inhibition [10, 17] was 76% (active) and the growth inhibition ([10]; at 50.0 µM) was 35.8%. For the same compound, the growth inhibition ([10]; at 100.0 µM) was 49%, the growth inhibition ([11]; at 1.2 µM) was 5% and the growth inhibition ([11]; at 3.7 µM) was 6%. For the same compound, the growth inhibition ([11]; at 11.0 µM) was 1%, the growth inhibition ([11]; at 33.0 µM) was 14% and the growth inhibition ([11]; at 100.0 µM) was 39%. For the same compound, the growth inhibition ([13]; at 1.2 µM) was 13%, the growth inhibition ([13]; at 3.7 µM) was 21% and the growth inhibition ([13]; at 11.0 µM) was 31%. For the same compound, the growth inhibition ([13]; at 33.0 µM) was 50%, the growth inhibition ([13]; at 100.0 µM) was 78% (active) and the growth inhibition [14, 16] was 46%. The growth inhibition [14, 17] was 68%, the growth inhibition ([14]; at 50.0 µM) was 56.9% and the growth inhibition ([15]; at 1.2 µM) was 14%. It also gave a growth inhibition ([15]; at 3.7 µM) of 12%, a growth inhibition ([15]; at 11.0 µM) of 19% and a growth inhibition ([15]; at 33.0 µM) of 28%. For the same compound, the growth inhibition ([15]; at 100.0 µM) was 62%.
